Assay results as given in PubChem BioAssay (NCI).
The panel holds about 83,000 compounds, 20% with a hit somewhere; the sample as a whole holds those more often.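 The test compound was applied at a single concentration to cells in 96-well plates for 48 hours, and percent growth was recorded.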 Calls of active or inactive are those of the source. Rule for the calls: active = growth percent below 10; inactive = the rest.

Assays:
Assay in all cases: NCI-60 one-dose screen, 48 h (100 = growth as untreated, 0 = no growth, -100 = all killed)
Conditions in all cases: 10 µM unless noted
SR leukemia = tested on: SR leukemia
RPMI-8226 leukemia = tested on: RPMI-8226 leukemia
OVCAR-8 ovarian = tested on: OVCAR-8 ovarian
OVCAR-5 ovarian = tested on: OVCAR-5 ovarian
OVCAR-4 ovarian = tested on: OVCAR-4 ovarian
SK-OV-3 ovarian = tested on: SK-OV-3 ovarian
IGROV1 ovarian = tested on: IGROV1 ovarian
OVCAR-3 ovarian = tested on: OVCAR-3 ovarian
HS 578T breast = tested on: HS 578T breast
NCI/ADR-RES ovarian = tested on: NCI/ADR-RES ovarian
T-47D breast = tested on: T-47D breast
BT-549 breast = tested on: BT-549 breast
MDA-MB-435 melanoma = tested on: MDA-MB-435 melanoma
SW-620 colon = tested on: SW-620 colon
MCF7 breast = tested on: MCF7 breast
KM12 colon = tested on: KM12 colon
HCC-2998 colon = tested on: HCC-2998 colon
HCT-116 colon = tested on: HCT-116 colon

Measured: growth

Cc1cc2cc3ccc(N(C)C)cc3nc2cc1N
inactive: NCI/ADR-RES ovarian 42.4% | BT-549 breast 20.7%
active: SR leukemia -2.93% | RPMI-8226 leukemia -19.1% | OVCAR-8 ovarian -2.19% | OVCAR-5 ovarian 3.07% | OVCAR-4 ovarian -11.9% | SK-OV-3 ovarian -8.06% | IGROV1 ovarian -1.84% | OVCAR-3 ovarian -24.7% | HS 578T breast -32.5% | T-47D breast -9.44% | MDA-MB-435 melanoma 5.71% | SW-620 colon -37.9% | MCF7 breast -4.08% | KM12 colon -20.7%

CCOC(=O)CSc1nc2ccccc2c(=O)n1Cc1ccc(S(N)(=O)=O)cc1
inactive: SR leukemia 99.6% | RPMI-8226 leukemia 98.2% | OVCAR-8 ovarian 101% | OVCAR-5 ovarian 97.5% | OVCAR-4 ovarian 116% | SK-OV-3 ovarian 107% | IGROV1 ovarian 105% | OVCAR-3 ovarian 112% | HS 578T breast 97.9% | NCI/ADR-RES ovarian 104% | T-47D breast 102% | BT-549 breast 105% | MDA-MB-435 melanoma 102% | SW-620 colon 98.6% | MCF7 breast 96.7% | HCC-2998 colon 109% | KM12 colon 104%

CCCOC(=O)N[C@H]1CCc2c(Cl)c(OC)c(OC)c(OC)c2-c2ccc(SC)c(=O)cc21
active: SR leukemia 4.56% | RPMI-8226 leukemia -2.97% | OVCAR-3 ovarian -24.7% | HS 578T breast 9.75% | BT-549 breast 1.4% | HCT-116 colon 0.896% | KM12 colon -6.7%
inactive: OVCAR-8 ovarian 21.6% | OVCAR-5 ovarian 44.7% | OVCAR-4 ovarian 36.3% | SK-OV-3 ovarian 38.3% | IGROV1 ovarian 11.7% | NCI/ADR-RES ovarian 13.6% | T-47D breast 45.9% | SW-620 colon 20.2% | MCF7 breast 14.7% | HCC-2998 colon 22.6%

COc1cc(F)c(/C=C/c2cc(/C=C/c3cc(OC)c(OC)cc3F)on2)cc1OC
inactive: SR leukemia 46.9% | RPMI-8226 leukemia 68.2% | OVCAR-8 ovarian 87.1% | OVCAR-5 ovarian 97.6% | OVCAR-4 ovarian 101% | SK-OV-3 ovarian 105% | IGROV1 ovarian 79.5% | OVCAR-3 ovarian 36.1% | HS 578T breast 89.2% | NCI/ADR-RES ovarian 89.3% | T-47D breast 79% | BT-549 breast 91.4% | MCF7 breast 70.6% | HCT-116 colon 60.3% | HCC-2998 colon 91.9% | KM12 colon 54.6%
active: MDA-MB-435 melanoma 7.63%

COc1ccc(C(=O)Nc2cccc(C3CCc4c(cc(OC)c(OC)c4OC)O3)c2)cc1 (stereo not given)
active: MDA-MB-435 melanoma -14.9%
inactive: SR leukemia 21.6% | RPMI-8226 leukemia 23.9% | OVCAR-8 ovarian 55.6% | OVCAR-5 ovarian 91.1% | OVCAR-4 ovarian 47.4% | SK-OV-3 ovarian 51.6% | IGROV1 ovarian 52% | OVCAR-3 ovarian 35.3% | HS 578T breast 38.9% | NCI/ADR-RES ovarian 38.5% | T-47D breast 15.8% | BT-549 breast 40.9% | MCF7 breast 33.1% | HCT-116 colon 23.1% | KM12 colon 29.4%

CNCCOc1nc2c3cnccc3cc(-c3cc(OC)c(OC)c(OC)c3)c2c2ccncc12
active: SR leukemia -18.2% | RPMI-8226 leukemia -32% | OVCAR-8 ovarian -37.3% | OVCAR-5 ovarian -9.07% | OVCAR-4 ovarian -2.03% | SK-OV-3 ovarian -33.9% | IGROV1 ovarian -16.3% | OVCAR-3 ovarian 1.62% | HS 578T breast -25.7% | NCI/ADR-RES ovarian -27.9% | T-47D breast -12.4% | BT-549 breast -45.5% | SW-620 colon 3.63% | MCF7 breast -0.459% | HCT-116 colon -89.9% | HCC-2998 colon -77% | KM12 colon 5.03%

O=Cc1ccc(-c2cn3ccnc3c(-c3ccc4ncn(Cc5ccccc5)c4c3)n2)cc1
inactive: SR leukemia 52.5% | RPMI-8226 leukemia 17.5% | OVCAR-8 ovarian 56% | OVCAR-5 ovarian 102% | OVCAR-4 ovarian 83.1% | SK-OV-3 ovarian 94.9% | IGROV1 ovarian 78.7% | OVCAR-3 ovarian 76.3% | HS 578T breast 54.4% | NCI/ADR-RES ovarian 62.6% | BT-549 breast 66.2% | MDA-MB-435 melanoma 87% | SW-620 colon 95.8% | MCF7 breast 52.2% | HCC-2998 colon 105% | KM12 colon 96.3%
active: T-47D breast 1.99%

CCCN1[C@@H]2CC[C@H]1/C(=C\c1ccc(OC)c(OC)c1)C(=O)/C2=C/c1ccc(OC)c(OC)c1
active: RPMI-8226 leukemia 9.06%
inactive: SR leukemia 26.8% | OVCAR-8 ovarian 35.5% | OVCAR-5 ovarian 78.2% | OVCAR-4 ovarian 46% | SK-OV-3 ovarian 66.2% | IGROV1 ovarian 56.8% | OVCAR-3 ovarian 56.9% | HS 578T breast 54.2% | NCI/ADR-RES ovarian 42% | T-47D breast 25.1% | BT-549 breast 51.8% | MDA-MB-435 melanoma 39.6% | MCF7 breast 30.2% | HCT-116 colon 22.1% | HCC-2998 colon 86.7% | KM12 colon 54.6%

C=C(C)[C@@H]1CC[C@]2(C(=O)N3CCN(C)CC3)CC[C@]3(C)[C@H](CC[C@@H]4[C@@]5(C)C/C(=C/c6ccncc6)C(=O)C(C)(C)[C@@H]5CC[C@]43C)[C@@H]12
active: SR leukemia 9.44%
inactive: RPMI-8226 leukemia 20.7% | OVCAR-8 ovarian 49.1% | OVCAR-5 ovarian 88.8% | OVCAR-4 ovarian 53% | SK-OV-3 ovarian 88.8% | IGROV1 ovarian 74.8% | OVCAR-3 ovarian 53.3% | HS 578T breast 61.8% | T-47D breast 48.3% | BT-549 breast 66.3% | MDA-MB-435 melanoma 56.4% | SW-620 colon 39.6% | MCF7 breast 19% | HCT-116 colon 17.6% | HCC-2998 colon 62.5% | KM12 colon 51.3%

NC(=O)CSSCC(N)=O
inactive: SR leukemia 85.2% | RPMI-8226 leukemia 91.4% | OVCAR-8 ovarian 101% | OVCAR-5 ovarian 105% | OVCAR-4 ovarian 111% | SK-OV-3 ovarian 109% | IGROV1 ovarian 97.8% | OVCAR-3 ovarian 114% | HS 578T breast 97.6% | NCI/ADR-RES ovarian 105% | T-47D breast 103% | MDA-MB-435 melanoma 91.6% | SW-620 colon 95.3% | MCF7 breast 103% | HCT-116 colon 91.6% | KM12 colon 101%

C[C@H]1[C@H](C)CC[C@]2(C(=O)Nc3ccc4ncccc4c3)CC[C@]3(C)C(=CC[C@@H]4[C@@]5(C)CCCNC(C)(C)[C@@H]5CC[C@]43C)[C@H]12
inactive: OVCAR-5 ovarian 74.9% | OVCAR-4 ovarian 27.8% | SK-OV-3 ovarian 103% | T-47D breast 78% | BT-549 breast 92%
active: SR leukemia -49.2% | RPMI-8226 leukemia -42.3% | OVCAR-8 ovarian -80.5% | IGROV1 ovarian -73.3% | OVCAR-3 ovarian -45.1% | HS 578T breast -53.3% | NCI/ADR-RES ovarian -48.6% | MCF7 breast -83.4% | HCT-116 colon -100% | KM12 colon -60.5%

CCOC(=O)c1cc(C(=O)c2ccc(OC)c(OC)c2)n2c1ccc1ccccc12
inactive: SR leukemia 86.5% | RPMI-8226 leukemia 80% | OVCAR-8 ovarian 94.7% | OVCAR-5 ovarian 104% | OVCAR-4 ovarian 91.9% | SK-OV-3 ovarian 93% | IGROV1 ovarian 58.6% | OVCAR-3 ovarian 99.6% | HS 578T breast 93.8% | T-47D breast 85.3% | BT-549 breast 100% | MDA-MB-435 melanoma 89.5% | SW-620 colon 93.4% | MCF7 breast 80% | HCT-116 colon 88% | HCC-2998 colon 109% | KM12 colon 98.4%

Cc1cnc(C(=O)Nc2nc3ccc(S(=O)(=O)Nc4ccc(C5(C(F)(F)F)CC5)cc4)cc3[nH]2)cn1
active: RPMI-8226 leukemia 6.96% | OVCAR-3 ovarian -19.3% | HS 578T breast 8.52% | MDA-MB-435 melanoma -77.5%
inactive: SR leukemia 18.9% | OVCAR-8 ovarian 25.8% | OVCAR-5 ovarian 38.8% | OVCAR-4 ovarian 32.9% | SK-OV-3 ovarian 36.9% | IGROV1 ovarian 31.4% | T-47D breast 21.6% | BT-549 breast 40.6% | SW-620 colon 15% | MCF7 breast 17.4% | HCT-116 colon 19.5% | HCC-2998 colon 42.4% | KM12 colon 16%

COc1ccc(N2CCN(c3ccc(NC4=C(Cl)C(=O)c5ncccc5C4=O)cc3)CC2)cc1
inactive: SR leukemia 12.9% | RPMI-8226 leukemia 35.5% | OVCAR-8 ovarian 32.9% | OVCAR-5 ovarian 84.4% | OVCAR-4 ovarian 28.8% | SK-OV-3 ovarian 75.9% | NCI/ADR-RES ovarian 83% | T-47D breast 33.2% | BT-549 breast 47.8% | SW-620 colon 15.9% | HCT-116 colon 15.9% | HCC-2998 colon 80.8% | KM12 colon 63.8%
active: IGROV1 ovarian -49.7% | OVCAR-3 ovarian -3.66% | MDA-MB-435 melanoma -4.96% | MCF7 breast 8.91%

CCNC(=O)Oc1ccc(/C(=C(\C)c2ccccc2)c2ccc(OCCN3CCCCC3)cc2)cc1
active: SR leukemia 4.98%
inactive: RPMI-8226 leukemia 38.7% | OVCAR-8 ovarian 73.6% | OVCAR-5 ovarian 84.8% | OVCAR-4 ovarian 65.5% | SK-OV-3 ovarian 53.6% | IGROV1 ovarian 79.9% | OVCAR-3 ovarian 69.4% | HS 578T breast 57.5% | T-47D breast 24.1% | BT-549 breast 65.2% | MDA-MB-435 melanoma 65.5% | SW-620 colon 59.1% | MCF7 breast 25.8% | HCT-116 colon 40.5% | KM12 colon 50.8%

CN(C)CCC(=O)c1ccc([N+](=O)[O-])cc1
inactive: SR leukemia 97.8% | RPMI-8226 leukemia 89% | OVCAR-8 ovarian 110% | OVCAR-5 ovarian 102% | OVCAR-4 ovarian 100% | SK-OV-3 ovarian 99.5% | IGROV1 ovarian 109% | OVCAR-3 ovarian 110% | HS 578T breast 107% | NCI/ADR-RES ovarian 107% | T-47D breast 89.4% | MDA-MB-435 melanoma 104% | SW-620 colon 106% | MCF7 breast 89.4% | HCT-116 colon 103% | HCC-2998 colon 106% | KM12 colon 113%

O=C1Nc2cc(-c3ccc(NC(=O)c4ccccc4)cc3)ccc2/C1=C/c1ccc[nH]1
inactive: SR leukemia 29.7% | RPMI-8226 leukemia 101% | OVCAR-8 ovarian 101% | OVCAR-5 ovarian 110% | OVCAR-4 ovarian 70% | SK-OV-3 ovarian 110% | IGROV1 ovarian 95.3% | OVCAR-3 ovarian 93.9% | HS 578T breast 115% | NCI/ADR-RES ovarian 90.1% | T-47D breast 35.7% | BT-549 breast 89.1% | SW-620 colon 105% | HCT-116 colon 99.1% | HCC-2998 colon 99.8% | KM12 colon 68.7%
active: MCF7 breast 8.35%

CCOC(=O)[C@@H]1CCCN(S(=O)(=O)c2ccc(S(=O)(=O)N(CC)CC)c(F)c2)C1
inactive: SR leukemia 60.1% | RPMI-8226 leukemia 61% | OVCAR-8 ovarian 77.8% | OVCAR-5 ovarian 95.5% | OVCAR-4 ovarian 75.5% | SK-OV-3 ovarian 82.4% | IGROV1 ovarian 93.5% | OVCAR-3 ovarian 88% | HS 578T breast 93.5% | NCI/ADR-RES ovarian 47.2% | T-47D breast 53.3% | BT-549 breast 58.5% | SW-620 colon 86.6% | MCF7 breast 61.8% | HCT-116 colon 42% | HCC-2998 colon 92.5% | KM12 colon 81.9%
